According to publication PMC4336329 (PLoS ONE, 2015):
Out of some 310,000 compounds screened, about 14,000 (4.5%) showed an effect of 50% or more. The effect is printed as a negative number. The sample holds strong results, similar compounds and a random draw of the others, so the mix is not that of the screen.

target: human ether-à-go-go-related gene (hERG) potassium channel (human, UniProt Q12809); test: primary screen, population patch clamp on CHO cells stably expressing hERG; higher = less effect of the substance
Sequence (Q12809 whole entry, looked up): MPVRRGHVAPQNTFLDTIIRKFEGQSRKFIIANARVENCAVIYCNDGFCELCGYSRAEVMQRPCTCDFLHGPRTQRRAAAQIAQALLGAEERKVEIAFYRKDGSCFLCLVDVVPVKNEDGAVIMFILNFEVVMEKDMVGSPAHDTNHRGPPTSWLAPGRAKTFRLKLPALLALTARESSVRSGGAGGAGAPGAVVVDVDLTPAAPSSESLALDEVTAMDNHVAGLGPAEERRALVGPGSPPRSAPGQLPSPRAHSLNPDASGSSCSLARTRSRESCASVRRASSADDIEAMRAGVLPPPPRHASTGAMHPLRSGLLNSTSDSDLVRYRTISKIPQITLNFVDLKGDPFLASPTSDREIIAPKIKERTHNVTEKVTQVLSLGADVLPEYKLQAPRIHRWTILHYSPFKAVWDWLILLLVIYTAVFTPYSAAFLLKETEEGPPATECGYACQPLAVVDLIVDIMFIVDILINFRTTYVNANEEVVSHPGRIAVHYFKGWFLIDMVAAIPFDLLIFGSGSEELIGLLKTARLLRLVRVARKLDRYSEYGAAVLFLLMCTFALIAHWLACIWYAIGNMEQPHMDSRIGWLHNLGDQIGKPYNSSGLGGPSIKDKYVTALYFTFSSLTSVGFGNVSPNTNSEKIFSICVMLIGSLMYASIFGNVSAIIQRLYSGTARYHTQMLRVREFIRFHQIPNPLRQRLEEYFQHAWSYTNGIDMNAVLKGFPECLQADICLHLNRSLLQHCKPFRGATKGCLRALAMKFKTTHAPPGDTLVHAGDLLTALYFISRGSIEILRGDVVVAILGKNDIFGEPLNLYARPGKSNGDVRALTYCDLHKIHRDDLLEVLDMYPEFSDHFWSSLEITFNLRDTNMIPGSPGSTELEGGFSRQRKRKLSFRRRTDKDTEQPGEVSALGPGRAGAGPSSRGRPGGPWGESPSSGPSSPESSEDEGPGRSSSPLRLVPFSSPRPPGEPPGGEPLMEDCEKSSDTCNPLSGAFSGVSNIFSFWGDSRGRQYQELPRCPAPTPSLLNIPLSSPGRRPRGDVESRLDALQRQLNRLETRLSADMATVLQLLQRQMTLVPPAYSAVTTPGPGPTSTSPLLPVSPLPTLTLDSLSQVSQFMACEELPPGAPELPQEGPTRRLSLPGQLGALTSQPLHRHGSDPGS
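Also: peak tail current of the secondary pulse compared with the same well before compound.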

Row | Structure (SMILES) | hERG current change (%, negative = inhibition) at 10uM
1 | CCCCN(C)CCN1C(=O)C2C(C(=O)Nc3ccc(C)cc3)C3C=CC2(O3)C1C(=O)NC1CCCCC1 (centres unmarked) | -26.1%
2 | COc1ccccc1NC(=O)CSc1nc2sc(C)c(C)c2c(=O)n1C | 6.42%
3 | NNC(=O)c1sccc1OCc1ccc(Cl)cc1 | 2.41%
4 | COc1ccc(CN2CCCC(CO)(Cc3ccc(F)cc3)C2)cc1C (centres unmarked) | -47.7%
5 | O=S(=O)(c1cccc2nonc12)N1CCN(c2ccccc2F)CC1 | 4.42%
6 | Cl.Clc1ccc(COc2ccccc2CNCc2cccnc2)cc1 | -31.1%
7 | Brc1ccccc1OCCCN1CCCCCC1.O=C(O)C(=O)O | -72.6%
8 | O=C(COc1ccc2ccc(=O)oc2c1)NC1CCN(Cc2ccccc2)CC1 | -55.2%
9 | Cc1cc(NC(=O)CCN2CCN(CCO)CC2)ccc1Br.Cl | -4.69%
10 | COc1ccc(CNC(=O)Cn2ncn3cccc3c2=O)cc1 | 3.12%
11 | Cc1ccc(CNC(=O)c2ccc3c(=O)n(CCCN4CCCC4=O)c(=S)[nH]c3c2)cc1 | 6.41%
12 | Clc1ccc(SCCCCN2CCOCC2)cc1.O=C(O)C(=O)O | -22.5%
13 | CCCn1c(C)cc(/C=C(\C#N)C(=O)O)c1C | 10.4%
14 | O=C(CN1CCC(NC(=O)Nc2ccccc2)CC1)Nc1ccc([N+](=O)[O-])cc1 | -64.4%
15 | Cl.c1ccc(CSCc2cn3ccccc3n2)cc1 | 2.98%
16 | CC(C)N1CCC(=NNC(=O)c2cccs2)CC1 | 25.6%
17 | CCOCCCNC(=O)C1CCN(Cc2ccc(OCc3ccccc3)c(OC)c2)CC1.O=C(O)C(=O)O | -43.3%
18 | CCCCN(CCO)CCCC | 14%
19 | O=C(NCc1cccnc1)c1ccc(-c2cc3ccccc3oc2=O)cc1 | 4.65%
20 | CCC(C)(C)NC(=O)CN(C(=O)CCC(=O)Nc1ccccn1)c1ccc(F)c(Cl)c1 | -1.31%
21 | CC(=O)c1ccc(NC(=O)c2ccc(COc3ccccc3[N+](=O)[O-])o2)cc1 | -8.46%
22 | CCCCCCS(=O)[C@H]1CS(=O)(=O)C[C@@H]1S(=O)CCCCCC (some centres unmarked) | -66.7%
23 | COc1ccccc1-n1c(=O)oc2ccc(Cl)cc2c1=O | -7.54%
24 | Cc1ccc(CN(Cc2cccnc2)C(=S)Nc2cccc(Cl)c2C)cc1 | 8.32%

Row | Structure (SMILES) | hERG current change (%, negative = inhibition) at 10uM
25 | O=Cc1cn(CCC(=O)O)nc1-c1cc2ccccc2o1 | -5.41%
26 | CCOc1cc(CNCCO)cc(Br)c1OCc1ccc(Cl)cc1.Cl | -16.5%
27 | Cc1ccc(CC(=O)N2CC(C)OC(C)C2)cc1 (centres unmarked) | 9.85%
28 | O=C(NC1CCCCC1)C1CCC(CNS(=O)(=O)c2ccccc2)CC1 (centres unmarked) | 10.3%
29 | CCOc1ccccc1OCC(=O)Nc1cc(S(=O)(=O)N2CCCCC2)ccc1N1CCN(CC)CC1 | -71.5%
30 | Cc1ccc(S(=O)(=O)N2CCOCC2)cc1C(=O)N(C)CCOc1ccc(Cl)cc1 | -64%
31 | O=C(/C=C/c1ccc(Cl)cc1)N1CCN(Cc2ccccc2)CC1 | -35.6%
32 | Cn1cccc1-c1nc2ccc(NC(=O)c3cccs3)cc2[nH]1 | -53.3%
33 | Cc1cccc(NC(=O)C2CCCN2/C=C/C(=O)C(F)(F)F)c1C (centres unmarked) | 4.61%
34 | CCc1ccc(OCC(=O)NNC(=O)c2nn(CC)c(=O)c3ccccc23)cc1 | -57.9%
35 | O=C(NCc1cccnc1)C1CCN(C(=O)c2ccc(Cl)cc2Cl)CC1 | -10.8%
36 | COc1ccc2[nH]c3c(=O)n(Cc4ccncc4)cnc3c2c1 | -11%
37 | CCOC(=O)c1cccc(Nc2ncnc3ccccc23)c1.Cl | -24.9%
38 | O=C(Nc1cccc(S(=O)(=O)N2CCCC2)c1)c1ccc2c(=O)n3c(nc2c1)CCCCC3 | -57.1%
39 | N#Cc1ccccc1NC(=O)CSc1ccc([N+](=O)[O-])cn1 | 13.1%
40 | CCS(=O)(=O)N1CCC(C(=O)Nc2cccc(F)c2)CC1 | -6.51%
41 | CN1CCN(C(=O)CC2(CC(=O)O)CCCC2)CC1.Cl | -1.66%
42 | CCC1CCCCN1CCCNC(=O)CNC(=O)c1nn(-c2ccc(OC)cc2)c(=O)c2ccccc12 (centres unmarked) | -31.9%
43 | OCCC1CN(Cc2ccccc2-c2ccco2)CCN1Cc1ccccc1 (centres unmarked) | -35.7%
44 | CCc1ccccc1N(CC(=O)NCc1ccco1)C(=O)CCC(=O)Nc1nccs1 | 0.493%
45 | COc1ccccc1NC(=O)c1cc2c(=O)n(C)c3ccccc3c2n1C | 1.19%
46 | CC(C)CN1CCC(=O)N([C@H](CSc2ccccc2)Cc2ccccc2)CC1 | -67.9%
47 | COc1ccc(-n2cnc3c(sc4nc(N5CCOCC5)c5c(c43)CCCC5)c2=O)cc1 | 21.3%
48 | N#C/C(=C/c1cccc(C(F)(F)F)c1)c1nc(CCN2C(=O)c3ccccc3C2=O)cs1 | -0.904%

Row | Structure (SMILES) | hERG current change (%, negative = inhibition) at 10uM
49 | COc1ccc(OC)c(NC(=O)c2ccccc2SC)c1 | -40.2%
50 | Cc1ccn2cc(-c3cccc(NC(=O)c4cccs4)c3)nc2c1 | -48.7%
51 | Cc1ccc(CCNC(=O)C2CCN(S(=O)(=O)c3ccc4c(c3)NC(=O)CO4)CC2)cc1 | -1.82%
52 | CN(C)C1(CNC(=O)CC(NC(=O)c2ccccc2Cl)c2ccccc2)CCCCC1 (centres unmarked) | -31.3%
53 | CCOC(=O)CC1COCCN1C(=O)c1ccc2oc(Cc3ccccc3)nc2c1 (centres unmarked) | 1.91%
54 | COc1ccc(C2=NOC3(CC(=O)N(c4ccc(F)cc4)C3=O)C2)cc1 (centres unmarked) | 15.5%
55 | O=C(CCc1nnc2n(Cc3ccc(Cl)cc3)c(=O)c3ccccc3n12)N1CCN(c2ccccn2)CC1 | -57%
56 | COc1ccc(NC(=O)c2ccccc2NC(=O)c2ccco2)cc1 | 18.5%
57 | CC(c1ccccc1)N1CCC(CNC(=S)Nc2cccc(Cl)c2)C1 (centres unmarked) | -29.2%
58 | COCCNS(=O)(=O)c1cc(-c2nn(C)c(=O)c3ccccc23)ccc1C | -28.9%
59 | Nn1c(SCC(=O)NC(=O)Nc2ccc3c(c2)OCCO3)nnc1C1CC1 | 14.3%
60 | Cn1c(Cn2nnc3ccccc32)nnc1SCC(=O)N1c2ccccc2Sc2ccccc21 | -22.1%
61 | CCC(=O)N1CCc2cc(S(=O)(=O)N3CCc4ccccc43)ccc21 | 2.61%
62 | N#CCC(=O)N/N=C\c1ccc(OC/C=C/c2ccccc2)cc1 | 14.4%
63 | C=CCN(CC=C)C(=O)C1CCN(Cc2ccc(OCc3ccccc3)cc2)CC1.O=C(O)C(=O)O | -68%
64 | COc1cc(CSc2nnnn2-c2ccc(C)cc2)cc(OC)c1OC | 8.81%
65 | Cc1cccc(NC(=S)N2CCN(C(=O)c3ccco3)CC2)c1 | -9.36%
66 | CC(CCc1ccccc1)NC(=O)c1cccc([N+](=O)[O-])c1 (centres unmarked) | -8.01%
67 | CCN(CC)CCNC(C(=O)Nc1cc(C(F)(F)F)ccc1Cl)c1ccccc1 (centres unmarked) | -76.4%
68 | Cc1ccc(Nc2nc(NCCCN3CCOCC3)nc(N)c2[N+](=O)[O-])cc1 | -66.1%
69 | COc1ccc(S(=O)(=O)N2CCOCC2)cc1C(=O)N1CCCCC1 | -31.6%
70 | COc1ccc(S(=O)(=O)N2CCCCC2)cc1NC(=O)CCNC(=O)c1ccccc1Cl | -11%
71 | COc1ccc(O)c(CN2CCC(n3nccc3NC(=O)c3ccccc3Cl)CC2)c1 | -40.6%
72 | Cc1nnc2c(SC(C)C)nc3ccccc3n12 | -77.2%

Row | Structure (SMILES) | hERG current change (%, negative = inhibition) at 10uM
73 | Cc1ccc(N2CC(C(=O)N3CCC4(CC3)CC(=O)c3ccccc3O4)CC2=O)cc1 (centres unmarked) | -71.6%
74 | Cc1ccc(Cn2nnnc2CN2CCC(n3nnc4ccccc43)CC2)cc1.Cl | -53.9%
75 | Cc1cc(=O)oc2cc(Oc3ccc([N+](=O)[O-])cc3C(F)(F)F)ccc12 | -15%
76 | CN(C)c1ccc(S(=O)(=O)N2CCCCC2)cc1NC(=O)CN1C(=O)NC2(CCCC2)C1=O | 8.25%
77 | Clc1ccc(C(c2nnnn2C2CCCC2)N2CCN(Cc3ccncc3)CC2)cc1 (centres unmarked) | -71.7%
78 | CN1CCN(CCN2CCn3c2nc2ccccc23)CC1.Cl | -7.38%
79 | CSc1ccc(CNC2CC2)cc1.Cl | -7.3%
80 | CNC1=C(N(C(C)=O)c2ccc(Br)cc2)C(=O)c2ccccc2C1=O | 11.5%
81 | N#C/C(=C\N1CCN(Cc2ccc3c(c2)OCO3)CC1)c1nc2ccccc2s1 | -52.8%
82 | COC(=O)c1ccccc1NC(=O)CN1CCOCC1 | 5.86%
83 | CC(C)(CO)NCc1c(OCc2ccc(Cl)cc2)ccc2ccccc12.Cl | -75.6%
84 | CC1(C)Oc2ccc(C(=O)N3CCOCC3)cc2N(CC(=O)N2CCOCC2)C1=O | 18.7%
85 | O=C1C2CCCN2C(=O)N1CCCCN1CCN(CCO)CC1 (centres unmarked) | -14.9%
86 | COc1ccc(NC(=O)C/C(C)=N/NC(=O)COc2ccc(OC)cc2)cc1 | -18.8%
87 | COc1ccc2[nH]c(O)c(NC(C)=O)c2c1 | 1.61%
88 | CSC[C@H](NC(=O)Cc1c(C)c2cc3c(C)c(C)oc3cc2oc1=O)C(=O)N[C@@H](Cc1ccccc1)C(=O)O | 1.76%
89 | CCOC(=O)Cn1cnc2c(cnn2-c2ccc(Cl)cc2)c1=O | -4.32%
90 | COc1ccc(C(=O)N/C(=C\c2ccco2)C(=O)NCCCn2ccnc2)cc1 | -19.7%
91 | CN1CCCC(C(O)(c2ccccc2)c2ccccc2)C1 (centres unmarked) | 16.3%
92 | CCOc1nc2cnccc2n(CC(=O)Nc2ccccc2F)c1=O | 26.4%
93 | COC(=O)c1cccc(NC(=S)N2CCN(c3ccccc3F)CC2)c1 | 5.71%
94 | COc1ccc(C(=O)N2CCN=C2SC)cc1 | 1.04%
95 | CC(Cc1n[nH]c(=S)o1)c1ccccc1 (centres unmarked) | 20.7%
